Several values for one entry are separate records, joined by “and”; a condition that tells them apart may be missing. Equal values may be shown once. The campaign covered roughly 5,500 compounds. About 2,000 (36%) were called active. Roughly 18% stayed inconclusive and do not appear here. Cut-off read from the data, not from the text of the source: active = normalized growth mostly below about 0.91 (no sharp cut-off); inconclusive = no clear call, values can overlap the other calls; inactive = mostly above about 0.92. The list shows a part of the results.
Experiment: chemical genetic growth profiling, strain panel (AID 1159580);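 note: tested at 20 µM; growth read once vehicle control cultures reached saturation at 30 °C; 1 = growth at the plate median or of vehicle wells; lower values mean less growth of the strain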
Details: S. cerevisiae deletion strains, growth OD

Measured: normalized growth

COc1cc(C/C=C/c2ccccc2)c(OC)cc1O
inactive: locus YAL013W, strain DEP1, active compounds read low 0.989 | locus YAL026C, strain drs2, active compounds read low 0.936 | locus YAL030W, strain snc1, active compounds read low 0.956 | locus YBL061C, strain skt5, active compounds read low 0.964 | locus YBR009C, strain hhf1, active compounds read low 0.969 | locus YBR021W, strain FUR4, active compounds read low 1.04 | locus YBR023C, strain chs3, active compounds read low 0.95 | locus YBR171W, strain sec66, active compounds read low 0.962 | locus YBR229C, strain ROT2, active compounds read low 0.979 | locus YBR231C, strain swc5, active compounds read low 0.942 | locus YBR279W, strain paf1, active compounds read low 0.95 | locus YCL011C, strain gbp2, active compounds read low 0.936 | locus YCL016C, strain dcc1, active compounds read low 0.944 | locus YCL029C, strain bik1, active compounds read low 0.962 | locus YCL061C, strain MRC1, active compounds read low 0.967 | locus YCL069W, strain vba3, active compounds read low 0.98 | locus YCR088W, strain abp1, active compounds read low 0.958 | locus YDL005C, strain med2, active compounds read low 0.948 | locus YDL035C, strain GPR1, active compounds read low 1.04 | locus YDL040C, strain nat1, active compounds read low 0.973 | locus YDL074C, strain BRE1, active compounds read low 1.01 | locus YDL101C, strain DUN1, active compounds read low 0.951 | locus YDL185W, strain tfp1, active compounds read low 0.932 | locus YDL192W, strain arf1, active compounds read low 0.982 | locus YDR001C, strain nth1, active compounds read low 0.966 | locus YDR069C, strain doa4, active compounds read low 0.943 | locus YDR101C, strain arx1, active compounds read low 1.03 | locus YDR137W, strain rgp1, active compounds read low 0.939 | locus YDR159W, strain sac3, active compounds read low 1 | locus YDR162C, strain NBP2, active compounds read low 0.993 | locus YDR195W, strain ref2 1 | locus YDR297W, strain sur2, active compounds read low 0.955 | locus YDR318W, strain mcm21, active compounds read low 0.989 | locus YDR334W, strain swr1, active compounds read low 0.941 | locus YDR335W, strain msn5, active compounds read low 0.95 | locus YDR388W, active compounds read low 0.947 | locus YDR502C, strain sam2, active compounds read low 0.964 | locus YEL003W, strain gim4, active compounds read low 0.959 | locus YEL037C, strain rad23, active compounds read low 0.958 | locus YEL061C, strain CIN8 (second series), active compounds read low 0.96 | locus YEL061C, strain CIN8, active compounds read low 0.968 | locus YER015W, strain faa2, active compounds read low 0.935 | locus YER016W, strain bim1, active compounds read low 0.961 | locus YER110C, active compounds read low 0.924 | locus YER111C, strain swi4, active compounds read low 0.978 | locus YER155C, strain BEM2 (second series), active compounds read low 0.915 | locus YER155C, strain BEM2, active compounds read low 0.96 | locus YER167W, strain BCK2, active compounds read low 0.968 | locus YFR010W, strain ubp6, active compounds read low 0.944 | locus YGL078C, strain dbp3, active compounds read low 0.994 | locus YGL086W, strain mad1, active compounds read low 0.986 | locus YGL167C, strain pmr1, active compounds read low 0.943 | locus YGL173C, strain kem1, active compounds read low 0.977 | locus YGL227W, strain vid30, active compounds read low 0.973 | locus YGL240W, strain doc1, active compounds read low 0.939 | locus YGL248W, strain PDE1, active compounds read low 0.967 | locus YGL253W, strain hxk2, active compounds read low 0.971 | locus YGR078C, strain PAC10, active compounds read low 0.964 | locus YGR135W, strain pre9, active compounds read low 0.95 | locus YGR229C, strain SMI1, active compounds read low 1.01 | locus YGR252W, strain gcn5, active compounds read low 1.1 | locus YHR013C, strain ard1, active compounds read low 0.926 | locus YHR027C, strain rpn1, active compounds read low 0.945 | locus YHR030C, strain SLT2, active compounds read low 0.963 and 1.06 | locus YHR079C, strain IRE1 (second series), active compounds read low 0.968 | locus YHR079C, strain IRE1, active compounds read low 1.04 | locus YHR094C, strain hxt1, active compounds read low 0.961 | locus YHR129C, strain ARP1, active compounds read low 0.966 | locus YHR142W, strain chs7, active compounds read low 0.919 | locus YHR200W, strain rpn10, active compounds read low 0.983 | locus YIL066C, strain RNR3, active compounds read low 0.971 | locus YIL073C, strain SPO22, active compounds read low 0.938 | locus YIL125W, strain kgd1, active compounds read low 0.979 | locus YIR030C, strain dcg1, active compounds read low 0.956 | locus YJL092W, strain hpr5, active compounds read low 0.957 | locus YJL095W, strain BCK1 (second series), active compounds read low 0.95 | locus YJL095W, strain BCK1, active compounds read low 0.935 and 1.06 | locus YJL115W, strain asf1, active compounds read low 0.939 | locus YJL129C, strain trk1, active compounds read low 0.949 | locus YJL134W, strain LCB3, active compounds read low 0.964 | locus YJL154C, strain vps35, active compounds read low 0.959 | locus YJL164C, strain tpk1, active compounds read low 0.929 | locus YJL166W, strain qcr8, active compounds read low 0.955 | locus YJL168C, strain set2, active compounds read low 0.965 | locus YJL187C, strain SWE1 (second series), active compounds read low 0.967 | locus YJL187C, strain SWE1, active compounds read low 0.954 | locus YJR043C, strain POL32, active compounds read low 1.08
active: locus YAL021C, strain ccr4, active compounds read low 0.901 | locus YDR392W, strain spt3, active compounds read low 0.721

From PubChem BioAssay AID1159580 (chemical genetic matrix, 2015)
